In PubChem BioAssay:
A number with no mark means an inactive call. Calls of active or inactive are those of the source.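 The calls were made as follows, unless noted: active = mean inhibition above 46.68%, the untreated control wells mean plus 3 SD; inactive = the rest.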

Legend:
[1] = target: Nuclear receptor coactivator 1 (Homo sapiens) (UniProt Q15788); assay: SRC1 coactivator transcriptional activity inhibitors, confirmation, cell-based, luminescence, quadruplicate (AID 588820); details: HEK293 GAL4-SRC1 luciferase reporter, at 3.6 µM, active compounds read high;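 also: 0% = DMSO wells and 100% = gossypol 36 µM treated wells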
[2] = VP16 transactivation inhibitors, counter-screen for SRC1 inhibitor project, cell-based, luminescence, high throughput (AID 588824; in the data active = inhibition above about 25%); details: cell-based VP16 transactivation luciferase luminescence; at 3.6 µM; active compounds read high

Chain of Nuclear receptor coactivator 1 (Homo sapiens) (Q15788 whole entry, looked up, the tested form may be a part): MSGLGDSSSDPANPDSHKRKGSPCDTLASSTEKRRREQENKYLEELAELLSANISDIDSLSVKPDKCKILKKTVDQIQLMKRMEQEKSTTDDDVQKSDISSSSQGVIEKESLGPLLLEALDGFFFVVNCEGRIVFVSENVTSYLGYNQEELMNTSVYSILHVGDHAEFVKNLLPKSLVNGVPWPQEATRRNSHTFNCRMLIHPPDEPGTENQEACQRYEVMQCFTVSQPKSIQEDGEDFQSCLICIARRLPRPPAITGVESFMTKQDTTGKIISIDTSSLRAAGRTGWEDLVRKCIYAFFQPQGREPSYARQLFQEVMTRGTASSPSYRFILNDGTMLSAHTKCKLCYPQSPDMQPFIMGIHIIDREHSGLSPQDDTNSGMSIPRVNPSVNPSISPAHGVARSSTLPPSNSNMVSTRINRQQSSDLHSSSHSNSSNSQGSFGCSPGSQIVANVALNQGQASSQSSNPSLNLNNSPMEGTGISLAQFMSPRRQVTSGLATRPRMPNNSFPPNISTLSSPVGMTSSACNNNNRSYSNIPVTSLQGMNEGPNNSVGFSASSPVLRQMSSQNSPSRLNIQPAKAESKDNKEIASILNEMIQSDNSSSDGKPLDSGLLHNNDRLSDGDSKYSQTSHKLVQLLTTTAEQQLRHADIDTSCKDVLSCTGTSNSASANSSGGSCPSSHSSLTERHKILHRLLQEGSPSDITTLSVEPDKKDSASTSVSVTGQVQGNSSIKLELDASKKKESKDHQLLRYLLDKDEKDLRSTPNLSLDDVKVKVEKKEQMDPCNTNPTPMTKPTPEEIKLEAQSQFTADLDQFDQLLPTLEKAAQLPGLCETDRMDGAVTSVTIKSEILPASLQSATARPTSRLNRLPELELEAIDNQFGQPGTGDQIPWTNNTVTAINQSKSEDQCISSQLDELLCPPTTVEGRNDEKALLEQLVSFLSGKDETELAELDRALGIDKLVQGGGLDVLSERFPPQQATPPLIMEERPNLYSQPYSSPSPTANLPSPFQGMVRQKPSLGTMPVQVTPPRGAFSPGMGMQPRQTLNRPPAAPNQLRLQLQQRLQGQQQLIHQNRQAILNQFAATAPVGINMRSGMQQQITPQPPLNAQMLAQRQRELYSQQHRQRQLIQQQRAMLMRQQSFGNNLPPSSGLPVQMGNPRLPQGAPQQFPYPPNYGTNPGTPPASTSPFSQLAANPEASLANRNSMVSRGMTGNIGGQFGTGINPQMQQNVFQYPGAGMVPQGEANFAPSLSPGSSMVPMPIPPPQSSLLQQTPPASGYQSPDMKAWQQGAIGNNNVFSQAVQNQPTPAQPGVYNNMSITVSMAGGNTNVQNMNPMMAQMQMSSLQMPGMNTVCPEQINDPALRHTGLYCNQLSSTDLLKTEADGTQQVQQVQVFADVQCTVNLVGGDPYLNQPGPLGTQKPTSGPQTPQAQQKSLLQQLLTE

For CC(=NNC(=S)N1CC2CCC(CC2)C1)c1nccs1, the inhibition [1] was 62.2% (active) and the inhibition [2] was 74.4% (active).

Work on CN1CCN(c2cccc3c2C(=O)c2ccccc2C3=O)CC1 yielded an inhibition [1] of 20.1% and an inhibition [2] of 14.8%.

CCN(CC)C(=O)c1ccc(NC(=O)c2ccc(-n3cncn3)c([N+](=O)[O-])c2)cc1 gave an inhibition [1] of -2.4% and an inhibition [2] of 5.45%.

In the case of CC(=CCOc1ccc2ccc(=O)oc2c1)C1=CC(=O)C(C)(C)O1, the inhibition [1] is reported as 17.3% and the inhibition [2] is reported as 35.2% (active).
